Measurements: PubChem BioAssay AID504710 (Sanford-Burnham Center for Chemical Genomics, 2011)
A number with no mark means an inactive call. The source made the active and inactive calls.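 Rule for the calls: active = inhibition reaching about 16% in any single replicate (limit read from the data); inactive = the rest.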

target: Hexokinase HKDC1 (Homo sapiens) (UniProt Q2TB90); assay: compounds lowering human HKDC1 activity – biochemical, single concentration, confirmation (AID 504710); details: recombinant HKDC1, G6PDH/diaphorase/resazurin fluorescence; at 20 µM; active compounds read high
Sequence (Q2TB90 whole entry, looked up): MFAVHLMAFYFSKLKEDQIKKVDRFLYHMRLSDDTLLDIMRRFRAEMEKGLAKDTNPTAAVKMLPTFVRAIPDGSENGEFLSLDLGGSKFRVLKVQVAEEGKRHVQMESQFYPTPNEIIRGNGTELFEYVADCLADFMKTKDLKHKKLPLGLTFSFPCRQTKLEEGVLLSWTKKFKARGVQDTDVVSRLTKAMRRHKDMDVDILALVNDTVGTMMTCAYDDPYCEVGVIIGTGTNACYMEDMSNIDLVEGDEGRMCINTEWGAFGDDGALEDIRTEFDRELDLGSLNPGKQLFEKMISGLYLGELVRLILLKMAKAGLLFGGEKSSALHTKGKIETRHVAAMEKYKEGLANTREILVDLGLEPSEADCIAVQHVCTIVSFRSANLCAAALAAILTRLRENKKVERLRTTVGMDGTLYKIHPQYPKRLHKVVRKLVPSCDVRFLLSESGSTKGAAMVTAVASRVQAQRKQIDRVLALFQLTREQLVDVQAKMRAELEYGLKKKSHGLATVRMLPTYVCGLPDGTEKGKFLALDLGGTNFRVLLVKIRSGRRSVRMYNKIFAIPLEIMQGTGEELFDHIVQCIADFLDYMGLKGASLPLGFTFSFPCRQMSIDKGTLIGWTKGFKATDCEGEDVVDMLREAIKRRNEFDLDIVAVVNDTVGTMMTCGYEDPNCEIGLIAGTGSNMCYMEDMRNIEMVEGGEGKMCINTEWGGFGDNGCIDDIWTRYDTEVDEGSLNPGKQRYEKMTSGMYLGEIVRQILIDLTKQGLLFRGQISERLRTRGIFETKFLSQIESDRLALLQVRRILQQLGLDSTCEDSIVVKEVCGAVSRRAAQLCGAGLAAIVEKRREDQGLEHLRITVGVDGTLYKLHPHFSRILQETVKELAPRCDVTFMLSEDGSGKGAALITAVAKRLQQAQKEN

Q: For `Cc1cccc(N2C(=O)NC(=O)/C(=C\c3ccc4c(c3)CCCN4Cc3ccccc3)C2=O)c1`, which inhibition is on record?
A: 45.2% (active)

Q: `CC(=O)OC1C2(CC3N4C(=O)C5(CO)SSC4(CC31O)C(=O)N5C)OC(C)C(C)(C)C2=O` (stereo not given) was tested. Which inhibition did it give?
A: -77%

Q: For `COC(=O)C1CN(C#N)N(c2ccc(Cl)cc2)C12c1ccccc1-c1ccccc12` (stereo not given), which inhibition is on record?
A: 73.6% (active)

Q: Which inhibition does the source give for `Cc1cccc(N2C(=O)NC(=O)/C(=C\c3cc(C)n(-c4sc5c(c4C#N)CCCC5)c3C)C2=O)c1C` here?
A: 54.9% (active)

Q: For `Nc1c(Br)cc2c3c(cccc13)-c1ccccc1-2`, which inhibition is on record?
A: 51.2% (active)

Q: Which inhibition does the source give for `COc1ccc(OC)c(N2C(=O)/C(=C/c3ccco3)C(=O)NC2=S)c1` here?
A: 77.4% (active)

Q: How did the inhibition turn out when `COC(=O)C[C@]1(C(=O)OC)CN(C#N)N(c2ccc(Cl)cc2)C12c1ccccc1-c1ccccc12` was run?
A: 62.4% (active)

Q: Which inhibition does the source give for `Cc1ccc(N2C(=O)NC(=O)/C(=C\c3cc(C)n(-c4sc5c(c4C#N)CCCC5)c3C)C2=O)cc1` here?
A: 77.3% (active)

Q: `O=C1NC(=S)N(c2ccc(F)cc2)C(=O)/C1=C\c1ccoc1` was tested. Which inhibition did it give?
A: 55.2% (active)

Q: Which inhibition does the source give for `O=c1c2ccccc2[se]n1-c1ccccc1` here?
A: 5.01% (active)

Q: For `COC(=O)[C@@H]1[C@@H](C(=O)OC)C2(c3ccccc3-c3ccccc32)N(c2ccc(Cl)cc2)N1C#N`, which inhibition is on record?
A: 43.1% (active)

Q: With `Cn1c(=O)c2c(nc(N/N=C/c3c(O)n(C4CCCCC4)c(=S)[nH]c3=O)n2C)n(C)c1=O` as the molecule, how does the inhibition read?
A: -49.5%

Q: `CCOC(=O)c1c(-n2c(C)cc(C=C3C(=O)NC(=S)NC3=O)c2C)sc2c1CCCC2` was tested. Which inhibition did it give?
A: 61% (active)

Q: Which inhibition does the source give for `COC(=O)C1=C(C(=O)OC)SC2(S1)C(C(=O)OC)=C(C(=O)OC)Sc1c2ssc1=O` here?
A: -88.9%

Q: With `COc1cc2c(cc1OC)-c1c(OC)c(OC)c(OC)c3ccnc(c13)C2=O` as the molecule, how does the inhibition read?
A: 57.5% (active)

Q: With `CCN(CC)CCCNC(=O)c1c(O)c2ccccc2n(Cc2ccccc2)c1=O` as the molecule, how does the inhibition read?
A: -37.1%

Q: For `Cc1cc(/C=C2\C(=O)NC(=O)N(c3ccc(Cl)cc3)C2=O)c(C)n1-c1sc2c(c1C#N)CCCC2`, which inhibition is on record?
A: 56.4% (active)

Q: With `Cc1ccc2c(C)c3ccc4ccccc4c3c[n+]2c1` as the molecule, how does the inhibition read?
A: -65.5%

Q: With `CC[C@H](C)/C=C(C)/C=C/C1=CC2=C(Cl)C(=O)[C@@](C)(OC(C)=O)C(=O)C2=CO1` as the molecule, how does the inhibition read?
A: 45.8% (active)

Q: `CC(=NNC(=S)N1CC2CCC(CC2)C1)c1nccs1` was tested. Which inhibition did it give?
A: -42.1%
